# ATXN2 expr inh: ATXN2 expression inhibition | HEK-293 ATXN2-luciferase reporter, luminescence, 24 h | Potency, µM (doses to about 57 µM), without a hit: top-dose activity change, negative = inhibition, hits mostly inhibitors | 360,000 tested, 0.72% active | AID 1745845; also: % is scaled to controls: 0 for no effect and ±100 for the full control effect; nearly all actives have a fitted effect of over 55% in size
#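 ATXN2-luciferase reporter cells (luciferase flanked by upstream and downstream ATXN2 gene portions) were treated 24 h at 37 °C with compounds at up to 57 uM. SteadyGlo luminescence gave expression; GF-AFC fluorescence gave viability.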
# ATXN viability: reduces viability in counter-screen for ATXN expression inhibitors | S2 cells (HEK-293 line with an ATXN2-luciferase reporter) viability, CellTiter-Fluor protease fluorescence, 24 h | Potency, µM (top dose mostly 56.7 µM), actives largely listed as cytotoxic | 400,000 tested, 0.49% active | AID 651635; also: nearly all actives have a fitted effect of over 40% in size
# KB-V1 cytotox: KB-V1 MDR subline cytotoxicity | 400,000 tested, 3.4% active | Potency, µM (series often up to 46.1 µM), usual class: cytotoxic | KB-V1 MDR cells viability, CellTiter-Glo, 72 h; also: % is scaled to controls: 0 for no effect and ±100 for the full control effect; nearly all actives have a fitted effect of over 60% in size
#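 KB-V1 cells (P-gp-expressing MDR subline of KB-3-1) in phenol-red-free DMEM with 10% FBS were exposed to library compounds over a concentration series for 72 h at 37 degrees C. Viability read by CellTiter-Glo luminescence; concentration-effect curves fitted after normalization.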
# TGFb inhibitor: TGF-b pathway inhibition; HepG2 CAGA-GFP TGF-b/SMAD3 reporter, GFP fluorescence, 18 h; TGF-beta stimulated, 500 pg/mL final; Potency, µM (highest dose often 46.1 µM), inactives show at the highest dose activity, negative = inhibition, actives largely listed as inhibitors; 410,000 tested, 1.2% active; AID 588855; also: % is scaled to controls: 0 for no effect and ±100 for the full control effect; nearly all actives have a fitted effect of over 65% in size
#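 TGF-beta reporter screen: HEPG2 CAGA-GFP, 1% FBS, 500 pg/mL TGF-beta final, 18 h; per-cell GFP summed per well; curves fitted and categorized by class.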
# KB-3-1 tox: KB-3-1 parental cell cytotoxicity | KB-3-1 viability, CellTiter-Glo ATP luminescence, 72 h | Potency, µM (titrated, usually from 46.1 µM), hits mostly cytotoxic | 400,000 tested, 1.4% active; also: % is scaled to controls: 0 for no effect and ±100 for the full control effect; nearly all actives have a fitted effect of over 60% in size
#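 Cytotoxicity in the drug-sensitive parental line KB-3-1 was scored as loss of CellTiter-Glo luminescence following 72 h incubation with compound. Values come from curve fitting of normalized concentration-response data.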
# HepG2 tox: counter-screen for TGF-b inhibitors: cytotoxicity in HepG2 cells | Potency, µM (highest dose often 46.1 µM), inactives show at the highest dose activity change, negative = cytotoxicity, hits mostly cytotoxic | AID 588856 | 410,000 tested, 0.76% active | HepG2 CAGA-GFP viability, ATP luminescence, 18 h
#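 HepG2 CAGA-GFP cells (1000/well, DMEM with 1% FBS) received compound, then TGF-beta at 500 pg/mL final, and were incubated 18 hours at 37 degrees C. Viability was read by CellTiter-Glo luminescence. Media-only wells were set as complete cell-killing and DMSO as no toxicity.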
# An asterisk follows results filed as active; i = inactive; ? = inconclusive; . = no result shown. Only some compounds are listed: those with a hit (about 5.9% of all), similar ones and a draw of the others. Calls follow the shape of the dose curve; as a rule, active = well fitted curve in the direction sought with a large enough effect; inconclusive = small, poorly fitted or top-dose-only effect, or another doubt; inactive = no such curve, though single readings can be large; an effect the other way counts as inactive or inconclusive. Potency is read from the fitted curve at half-maximal effect.
SMILES,ATXN2 expr inh,ATXN viability,KB-V1 cytotox,TGFb inhibitor,KB-3-1 tox,HepG2 tox
Cc1ccc(NC(=O)CN2C(=O)COc3ccc(S(=O)(=O)N4CCCCCC4)cc32)cc1Cl,.,.,.,10µM*,.,-54%
O=C(CN1CCN(S(=O)(=O)c2ccc(F)cc2)CC1)Nc1ccc(Cl)c(C(F)(F)F)c1,-31%,i,16µM*,?,?,-7%
COc1cc(OC)c2c(-c3cccc(-c4ccc(OC(F)(F)F)cc4)c3)cc(=O)oc2c1,3%,i,i,?,i,-56%
CCCCCn1c2c(c(=N)c3ccccc31)CCC2,?,i,?,?,3.7µM*,-51%
O=C(/C=C/NNC(=O)c1ccccc1)c1ccccc1,-5%,i,i,-29%,?,-17%
O=C(c1ccccc1)C(I)(I)N1CCOCC1,.,.,i,11%,?,-6%
CC(C)(C)N1C(=O)c2ccc(C(=O)Nc3ccc(O)cc3)cc2C1=O,-17%,?,8.2µM*,0%,?,-15%
O=C(O)C1=C[C@H](c2csc3ccccc23)C[C@H](OCc2ccc(CO)cc2)O1,1%,i,i,-17%,i,4%
CCc1nnc(N/N=C/c2ccc(O)c(OC)c2)n1N,3%,i,i,18µM*,i,-104%
COc1cccc(CNc2nc3cc(-c4cccc(C(F)(F)F)c4)sc3c(=O)n2C)c1OC,1%,i,i,2%,i,-16%
COc1ccc(NC(=O)C(C)N2c3cccc4cccc(c34)S2(=O)=O)cc1OC (stereo not given),?,?,5.2µM*,-10%,18µM*,-27%
CNC(=O)c1ccc(NC(=O)CCc2c(C)noc2C)cc1,.,i,i,11%,i,-2%
COc1ccc(NC2=C(Cl)C(=O)N(CCc3ccccc3)C2=O)c(OC)c1,42%,i,13µM*,0%,i,-15%
COc1ccc(NC(=O)c2sc(=O)n(Cc3ccc(SC)cc3)c2C)cc1OC,-5%,i,?,?,i,1%
COc1ccc(N(CC(=O)NCCSCc2ccccc2C)S(=O)(=O)c2ccccc2)cc1,-18%,i,15µM*,-17%,?,-20%
Cc1cc(C(=O)Nc2ccccc2-c2nc(CNC(=O)c3ccccc3Cl)c(C)o2)c(C)o1,.,i,.,.,.,.
COc1ccc(-n2nnnc2SC(C)C(=O)NC2CCCC2)cc1 (stereo not given),.,i,i,1%,i,1%
CCC1Oc2ccc(C)cc2N(CC(=O)N(Cc2ccc3c(c2)OCO3)CC2CCCO2)C1=O (stereo not given),3%,i,6.5µM*,-21%,i,22%
N#CNC(=Nc1cccc(F)c1)SCc1ccccc1F,.,?,?,?,i,11µM*
COc1ccc(NC2=NC(=S)N(c3ccccc3C)C23CCCCC3)cc1,-11%,i,i,13%,i,4%
COc1ccccc1NC(=O)c1cccc(S(=O)(=O)N2CCN(Cc3ccccc3)CC2)c1,-7%,i,i,-3%,i,3%
Cc1ccc(S(=O)(=O)Nc2cccc3ncccc23)s1,?,?,?,?,5.8µM*,0%
O=C(CN1C(=O)c2ccccc2S1(=O)=O)c1ccc2c(c1)OCCCO2,0.28µM*,i,i,?,i,-15%
COc1ccc(-n2c(SCC(=O)N3CCC(C)CC3)nc3c([nH]c4ccccc43)c2=O)cc1,-2%,i,?,10%,?,2%
Nc1c(C(=O)NCCc2ccccc2)nnn1CC(=O)Nc1ccc(Cl)cc1,.,.,.,-2%,.,0%
SMILES,ATXN2 expr inh,ATXN viability,KB-V1 cytotox,TGFb inhibitor,KB-3-1 tox,HepG2 tox
CCOC(=O)c1noc2nc(C)n(CC(=O)Nc3cccc(OC)c3)c(=O)c12,0%,i,?,12%,i,-24%
CCOCc1nc(N)nc(N)c1-c1cccc(Cl)c1,.,i,i,0%,i,11µM*
O=C(c1ccccc1)c1c[nH]cc1-c1ccccc1,2%,i,i,10%,i,-3%
COc1ccccc1NC(=O)CCc1nc2ccccc2s1,3%,i,i,6%,i,6%
Cc1ccc(-c2n[nH]c3c2C(c2cccs2)N(c2ccc(Cl)cc2)C3=O)cc1 (stereo not given),?,?,i,11µM*,?,13µM*
COc1cccc(C2=NOC(C(=O)N3CCN(Cc4ccccc4)CC3)C2)c1OC (stereo not given),-4%,i,5.8µM*,-6%,i,2%
CCc1ccc(C(=O)C(C)OC(=O)Cc2n[nH]c(=O)c3ccccc23)cc1 (stereo not given),-21%,i,?,-24%,9.2µM*,-3%
COCCN1C(=O)CCC1(C)c1nnnn1Cc1ccccc1 (stereo not given),21%,i,i,.,i,.
Clc1ccc[n+](CCCCC[n+]2cccc(Cl)c2)c1,.,.,i,-19%,i,-17%
COc1ccc(C2CC(=O)C3=C(C2)Nc2ncnn2C3c2ccccc2C)cc1 (stereo not given),-5%,i,16µM*,-9%,i,-11%
Cc1ccc(S(=O)(=O)NCCCNC(=O)c2ccccc2)cc1,3%,i,18µM*,12%,i,-8%
O=C(CN1CCOCC1)N/N=C/c1c(O)ccc2ccccc12,11µM*,?,i,-4%,?,0%
N#CC1=C(N)Oc2cc(N)ccc2C1c1cccc(F)c1 (stereo not given),-15%,i,?,-6%,5.2µM*,0%
COC(=O)C1=C(C)N(C(C)C)C(=O)C1(NC(=O)c1ccc(C(C)(C)C)cc1)C(F)(F)F (stereo not given),9%,i,i,-13%,i,-44%
COc1ccc(N2C(=O)CSC23C(=O)N(Cc2ccc(C)cc2)c2ccccc23)cc1Cl (stereo not given),-18%,i,18µM*,-3%,?,-20%
COc1cc(/C=N/NC(=O)c2cccc(N3CCCC3=O)c2)ccc1O,42%,i,i,6%,i,8%

# Assay outcomes deposited in PubChem BioAssay by National Center for Advancing Translational Sciences (NCATS).
